Only some compounds are listed: those with a hit (about 4.8% of all), similar ones and a draw of the others.
HIF act: HIF pathway transcriptional activators, primary screen, cell-based, U2OS HRE-luciferase, luminescence; 300,000 compounds, 0.32% hits; activation, % at 7.5 µM (by protocol); AID 1910, 2009; U2OS HRE-luciferase reporter; normalized: DMSO 0%, desferrioxamine 100%;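 active = mean activation of at least 10% of the iron chelator positive control signal, with at least half of replicates also reaching 10%; inconclusive = mean and replicate majority disagree about reaching 10%; inactive = mean and most replicates under 10%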
ALR H2O2 inh: inhibitors of human ALR sulfhydryl oxidase, primary screen, biochemical, H2O2 detection, HRP-luminol luminescence, single point; FAD-linked sulfhydryl oxidase ALR (Homo sapiens), P55789; purified ALR, DTT oxidation; inhibition, % (test concentration not listed); 290,000 compounds, 3.8% hits; AID 485317, 2010;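 active = mean replicate inhibition above about 79%, with every replicate also reaching it, limit read from the data; inconclusive = only one of the two criteria met; inactive = mean below limit and not every replicate reaching it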
Target sequence (P55789 whole entry, looked up): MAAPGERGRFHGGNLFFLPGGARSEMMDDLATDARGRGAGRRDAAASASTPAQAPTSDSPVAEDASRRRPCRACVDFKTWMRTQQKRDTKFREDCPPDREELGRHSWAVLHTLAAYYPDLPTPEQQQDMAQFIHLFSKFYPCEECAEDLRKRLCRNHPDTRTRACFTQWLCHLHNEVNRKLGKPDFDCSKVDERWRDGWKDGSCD
SUMO Mot1 rescue: yeast Mot1-301 growth rescue at high temperature, primary screen, SUMOylation pathway inhibitor project, S. cerevisiae, ATP luminescence, 38.5C | S. cerevisiae Mot1-301 growth rescue; percent above DMSO median, 100 means doubled | growth rescue, % at 18.8 µM | AID 2716, 2010 | 320,000 compounds, 1% hits;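 active = every valid replicate shows activation above 250% relative to neutral control wells; inactive = the rest, any valid replicate at or below 250%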;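 also: OY570 slx delta 5 strain wells were the positive control but not used for scaling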
AI-2 QS mod: Vibrio harveyi AI-2 quorum sensing modulators, primary screen, JMH597 strain, luminescence/OD600 ratio; Vibrio harveyi JMH597 AI-2 luminescence/OD600 ratio, 9 h; stronger effect = lower value; strain lacks LuxN and CqsS sensors; 0 = neutral-control median; activity change, % at 7.5 µM; 300,000 compounds, 0.4% hits; AID 2094, 2009; in the data active = activity change below about -75%, passing the limit was not always enough; inconclusive = no clear call, values can overlap the other calls;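 also: luminescence divided by OD600 gain over 9 h not by final OD600 alone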
* marks the source's active call; other numbers are inactive results; ? = inconclusive; · = no result shown; + = active, no number.

SMILES	HIF act	ALR H2O2 inh	SUMO Mot1 rescue	AI-2 QS mod
Cc1ccccc1-c1nc(CS(=O)CC(=O)NCCc2ccc(Cl)cc2)c(C)o1 (stereo unspecified)	0	98*	19	14
COc1ccc(C2/C(=C(/O)c3ccc(Br)cc3)C(=O)C(=O)N2C)cc1 (stereo unspecified)	-34	5	-15	-1
COc1ccc(C(=O)Nc2ccc(N3CCCC3)cc2)cc1	0	20	-9	39
O=C(CN1CCCc2ccccc21)N/N=C/c1ccc(O)cc1O	3	98*	12	30
COC(=O)c1c(C)[nH]c(C(=O)OCC(=O)c2c(N)n(CC(C)C)c(=O)n(C)c2=O)c1C	·	-1	7	·
O=C(CN1C(=O)CCC1=O)Nc1nc(-c2nc3ccccc3s2)cs1	3	95*	9	16
Cc1ccc(C)c(C(=O)OCC(=O)Nc2cccc(S(=O)(=O)N3CCCCC3)c2)c1	·	0	-3	·
CN(Cc1ccccc1)c1nnc(N)s1	0	?	-11	23
Cc1cccc(C(=O)N2CCCC(N3CCN(c4ccccc4)CC3)C2)n1 (stereo unspecified)	-1	98*	0	10
Cc1ccc(CN2CCSc3ccc(C(=O)NCC4CCCO4)cc32)cc1 (stereo unspecified)	4	87*	27	7
O=C(CSc1ccccn1)Nc1nonc1[N+](=O)[O-]	-5	-57	·	-88*
CC(C)c1ccc(NC(=O)C2CCCN(S(=O)(=O)c3cnc[nH]3)C2)cc1 (stereo unspecified)	·	91*	-8	19
Cc1noc(C)c1NC(=O)N(C)C[C@H]1Oc2ccc(NS(=O)(=O)c3cccs3)cc2C(=O)N([C@H](C)CO)C[C@@H]1C	·	-4	-5	·
CCN(CC)CCn1c2c(c(SCC(=O)Nc3cc(C)ccc3C)nc1=O)CCC2	0	-10	-8	3
COC(=O)c1sc(-c2ccc(C(C)(C)C)cc2)cc1NC(=O)c1ccccc1C(=O)O	3	92*	4	25
Cc1ccc2sc(N(CCCN(C)C)C(=O)CCS(=O)(=O)c3ccccc3)nc2c1C	-1	98*	43	-3
CC(C(=O)N(C)Cc1ccccc1)N1CCN(C/C=C/c2ccccc2)CC1 (stereo unspecified)	-1	0	282*	11
CCOc1ccccc1C(=O)Nc1cc2c(cc1N1CCCC1)n(CC)c(=O)n2CC	-1	99*	2	11
COC(=O)CC1C(=O)NCCN1C(=O)CSc1nnc(Nc2ccc(C)cc2)s1 (stereo unspecified)	1	15	-3	6
COc1cc(/C=C2/C(=N)N3C(=NC2=O)SN=C3S(C)(=O)=O)ccc1OS(=O)(=O)c1ccccc1	-1	?	0	27
COc1cc2c3c(c1)C(C)CC(C)(C)N3C(=O)C2=O (stereo unspecified)	-1	-75	21	27
C=CCn1c(SCC(=O)c2cccs2)nc2sc(C)cc2c1=O	0	-15	-12	23
Cc1cccc(N(O)C(=O)Nc2cccc(Cl)c2)c1	2	-1	-6	-27
COc1ccc(N2CCN(C(CNC(=O)C(=O)NCc3cccnc3)c3ccco3)CC2)cc1 (stereo unspecified)	0	72	-9	-1
COc1ccc(OC)c(N(CC(=O)NCC2CCCO2)S(=O)(=O)c2ccccc2)c1 (stereo unspecified)	-1	1	200	16
SMILES	HIF act	ALR H2O2 inh	SUMO Mot1 rescue	AI-2 QS mod
O=C(/C=C/c1ccco1)Oc1cc(Br)cc(/C=N/NC(=O)c2ccccc2O)c1	97*	8	182	23
Nc1ccc(NC(=O)CCN2CCOCC2)cc1	-1	93*	-15	2
N/C(=N\OC(=O)COc1ccccc1)c1ccncc1	3	-7	18	-47
COc1ccc(Br)cc1C(=O)Nc1cccc(-c2nnc(-c3ccco3)o2)c1	1	-2	331*	-6
CC1=C(C(=O)Nc2cccnc2)C(c2cccnc2)n2nc(-c3cccs3)nc2N1 (stereo unspecified)	0	36	350*	1
c1ccc(-n2cnc3cc(NCc4cccs4)ccc32)cc1	2	97*	-1	-18
O=C(Nc1ccccc1)c1nnsc1S(=O)c1ccc(Cl)cc1 (stereo unspecified)	2	98*	79	-43
CC(C)Cn1c(=S)[nH]c2ccccc2c1=O	0	0	16	3
O=C(O)/C=C\C(=O)Nc1ccc(N2CCN(c3ccc(Cl)cc3)CC2)cc1	0	98*	90	21
C[C@H]1CC[C@@]2(O[C@H](CCO)C[C@H](O)[C@H]2O)O1	-2	0	-4	15
O=C(O)C(CO)(c1ccccc1)c1ccccc1	-1	2	398	34
CCN(CC)C(=O)CSc1nc(O)cc(=O)n1-c1ccccc1OC	0	99*	6	18
Cc1ncc(CO)c(/C=N/NC(=O)c2cc3c(s2)CCCC3)c1O	22*	23	-1	43
O=C(CSc1cccc[n+]1[O-])Nc1ccc2c(c1)OCCO2	1	87*	-11	17
Cc1cccnc1NC(=O)CSc1ccc2c(c1)OCCO2	·	·	-23	·
CC(=C/c1ccccc1)/C=N/n1c(C)n[nH]c1=S	-8	29	-6	16
O=c1[nH]c(/C=C/c2ccc(Cl)cc2Cl)c([N+](=O)[O-])c(=O)[nH]1	0	97*	-6	9
CN(c1cccc(Cl)c1)S(=O)(=O)c1cccc(C(=O)Nc2nc3ccccc3[nH]2)c1	+	71	12	24
CN(C)C(=O)CNC(=O)CN1C(=O)NC2(CCCc3sccc32)C1=O (stereo unspecified)	1	-2	-10	22
CSCC[C@H](NC(=O)OC(C)(C)C)C(=O)N1CCC(C(=O)N[C@@H](C)C(=O)NCc2ccc(F)cc2)CC1	0	-21	-7	14
O=C(O)c1cccc(-n2cccc2/C=C2/SC(=O)N(CC(=O)N3CCCC3)C2=O)c1	14*	·	35	21
CC(=O)c1cnc(Oc2cc(Cl)ccc2Cl)nc1C	1	49	0	12
CCCn1c(CCNC(=O)c2cccs2)nc2ccccc21	0	-6	-4	24
CCN(CCCNC(=O)C1CCC(=O)N1C1CCCC1)c1cccc(C)c1 (stereo unspecified)	-1	·	7	6
Cc1cccc(Nc2ncnc(N)n2)c1	1	-15	541*	4
COc1cc(/C=C2/SC(=S)N(Cc3ccccc3)C2=O)ccc1O	0	-2	2	29
COc1cc2c(=O)c(-c3ccc(O)cc3)coc2cc1OC1OC(CO)C(O)C(O)C1O (stereo unspecified)	0	·	-12	27
CC(OC(=O)c1cccc(S(=O)(=O)N2CCCCCC2)c1)C(=O)Nc1ccc(S(N)(=O)=O)cc1 (stereo unspecified)	-1	·	·	19
COc1ccc(N/N=C/c2c(C(=O)O)ccc3ccccc23)cc1	50*	-9	-2	-4

Source: PubChem
